In PubChem BioAssay AID430 (Sanford-Burnham Center for Chemical Genomics, 2006) one finds cytotoxicity data, which are given here for 31 compounds.

Screen size: about 63,000 compounds; about 1,100 (1.7%) were called active. The sample as a whole holds a higher share of actives than the screen did. Entries with a potency or affinity are not part of this list. A number with no mark means an inactive call. Cut-off read from the data, not from the text of the source: active = cytotoxicity above about 50%; inactive = the rest.

The test in a line: HPDE-C7 pancreatic duct cell viability loss – fluorescence, HTS (AID 430).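 Note: cells exposed to compound for 48 hours before viability readout; 0% = vehicle and 100% = reference cytotoxic drug.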 The conditions noted are these: HPDE-C7 pancreatic duct cells viability, at 10 µM, hits give high values.
As for `COc1ccc(N2CCN(CC(O)c3c[nH]c4ccc(OC)cc34)CC2C)cc1` (stereo unspecified), the cytotoxicity was 41.3%.
To `COCCOC(=O)C(C#N)c1nc2ccccc2nc1N1CCN(Cc2ccccc2)CC1` (stereo unspecified) belongs 8.9%.
To `OC1(c2cccc(C(F)(F)F)c2)CCN(c2ncnc3c2[nH]c2ccccc23)CC1` belongs 123% (active); to `COc1ccc(CN2CCN(C(=O)c3cc(OC)c(OC)c(OC)c3)CC2)cc1OC`, -11.1%.
Consider `CCC(=O)Nc1nnc(SCC(=O)Nc2ccc(F)cc2)s1`, for which the cytotoxicity is 2.1%.
The value for `CCCCCCCC(=O)OCC(=O)[C@@]1(O)CC[C@H]2[C@@H]3CCC4=CC(=O)CC[C@]4(C)[C@H]3[C@@H](O)C[C@@]21C` was -1.9%; that for `O=C(O)C1CCCCC1C(=O)OCCCCOC(=O)C1CCCCC1C(=O)O` (stereo unspecified) was 3.9%; that for `Cc1ccc(C(C(=O)NC(C)(C)C)N(CC2CCCO2)C(=O)Cn2nnc(-c3ccc(C)o3)n2)cc1` (stereo unspecified) was -0.4%.
The value for `CCOc1ccc(-c2cc(C(=O)N3CCN(C)CC3)c3ccccc3n2)cc1` was -8.5%.
To `CCCCNS(=O)(=O)c1ccc2nc(SCC(=O)Nc3sccc3C#N)[nH]c2c1` belongs 88.6% (active); to `O=C(CC1SC(=Nc2ccccc2)N(CCCCO)C1=O)NCc1ccccc1` (stereo unspecified), -10.8%.
`CCOC(=O)N1CCN(c2ccc(C(=O)c3ccccc3)cc2F)CC1`: the cytotoxicity was 7%.
On to `Cc1ccc(-c2csc3ncn(/N=C/N(C)C)c(=O)c23)o1`, for which the cytotoxicity is -6.4%.
The value for `CCCn1cnc2cc(NCc3cccc(OC)c3O)ccc21` was 5.7%; that for `CCN(C(=O)c1coc(=O)c(Br)c1)c1ccc2c(c1)OCO2` was 74.4% (active); that for `Cc1cccc2cc(COC(=O)c3ccccn3)c(=O)[nH]c12` was -10.7%.
Take `COc1ccc(C(=O)CSc2nnc(-c3ccco3)n2C)cc1`: the cytotoxicity was -10.7%.
As to `CC(=O)Oc1cccc2c1C(=O)c1c(OC(C)=O)cc(C(=O)O)cc1C2=O`, the cytotoxicity is 25.5%.
To `O=C(Nc1ccc2nc(-c3ccc(Br)o3)[nH]c2c1)c1cccs1` belongs 53.5% (active).
To `O=c1c2c3nc4ccccc4nc3n(/N=C/c3ccco3)c2ncn1CCC1=CCCCC1` belongs 23%; to `CCN(CC)CCNC(=O)c1c(C)oc2cc(Br)c(OC)cc12`, 1.8%.
To `CC1(C)CC(=O)C2=C(C1)N(CCN1CCOCC1)C1=C(C(=O)CC(C)(C)C1)C2c1cccc(Cl)c1` belongs 3.8%.
With `CCn1ncc(C2=NOC(C(=O)Nc3cccnc3)C2)c1C` (stereo unspecified), the cytotoxicity was -4.8%.
To `COc1ccc(S(=O)(=O)Cc2ccc(C(=O)N3CCN(c4ccccc4F)CC3)o2)cc1` belongs -21.7%; to `COCCn1c(C)cc(C(=O)COC(=O)CCc2ccc(S(=O)(=O)N3CCOCC3)cc2)c1C`, -9.3%; to `CCCC1=C(C(=O)OCC)C(c2ccccc2OC)NC(=O)N1` (stereo unspecified), -16.5%.
As for `CC(=O)c1sc(NC(=O)C2(F)C(F)(F)C(F)(F)C(F)(F)C(F)(F)C2(F)F)nc1C`, the cytotoxicity is 52.4% (active).
To `O=C(NCC(=O)N(Cc1ccc(F)cc1)C(C(=O)NC1CCCC1)c1ccco1)c1ccco1` (stereo unspecified) belongs -8.4%; to `CCN(CCCNC(=O)CC(C(=O)N1CCc2ccccc21)n1ccnc1)c1ccccc1` (stereo unspecified), -6.9%.
To `COCCSc1ccccc1C(=O)Nc1nncs1` belongs -5.4%; to `COc1cccc2sc(N(C)c3ccccc3)nc12`, -14%.
